Bioassay records deposited in PubChem BioAssay by National Center for Advancing Translational Sciences (NCATS).
ELG1 genotoxic – qHTS screen for small molecules that induce genotoxicity in human embryonic kidney (HEK293T) cells expressing luciferase-tagged ELG1; hit rate 1.3% among 330,000; HEK293T ELG1-luciferase reporter, luminescence, 16 h; Potency, µM (titrated, usually from 46 µM), inactives show at the highest dose activity change, positive = activation, hits mostly activators; further: % of control where 0% means no effect; nearly all actives have a fitted effect of over 60% in size
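Luminescence read-out: rising ELG1-luciferase signal, reflecting elevated ELG1 protein under genetic stress, flags genotoxic compounds. Cells were treated for 16 hr at 37 °C before ONE-Glo detection.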
Luc counter – Counterscreen for Luciferase (Kinase-Glo TM) Inhibition | Luciferin 4-monooxygenase (Photuris pensylvanica), Q27757 | Potency, µM (doses to about 38.3 µM), without a hit: at the highest dose activity change, negative = inhibition, most hits filed as inhibitors | AID 1379, 2008 | hit rate 0.28% among 200,000 | Kinase-Glo luciferase, ATP luminescence, 8 min; further: on the % scale 0 is the no-effect control and ±100 the full control effect; nearly all actives have a fitted effect of over 60% in size
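Recombinant Kinase-Glo luciferase, 10 uM ATP (linear range), luciferin; imidazole pH 7.2 / KCl / MgCl2 / Tween / BSA buffer; 8 min RT; luminescence.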
Rab9 promoter act – qHTS Assay for Rab9 Promoter Activators | Potency, µM (titrated, usually from 9.22 µM), inactives show top-dose activation, negative = inhibition, hits mostly activators | AID 485297, 2010 | hit rate 2.8% among 320,000 | Huh7 Rab9 promoter-luciferase reporter, luminescence, 24 h; further: % of control where 0% means no effect; nearly all actives have a fitted effect of over 60% in size
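Huh7 cells stably carrying a Rab9 promoter-luciferase reporter, 1500 cells per well in OP-MEM I with 10% FBS, treated with compound 24 hours at 37C. Luciferase activity read by luminescence after 10 minutes with Amplite reagent.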
FLuc counter – qHTS profiling assay for firefly luciferase inhibitor/activator using purifed enzyme and Km concentrations of substrates (counterscreen for miR-21 project); Luciferin 4-monooxygenase (Photinus pyralis), P08659; purified FLuc, Km substrates, luminescence inhibition; Potency, µM (titrated, usually from 57.5 µM), for inactives: top-dose activity change, negative = inhibition, hits mostly inhibitors; hit rate 6.9% among 360,000; AID 588342, 2011;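 further: plate controls were vehicle for no effect and reference inhibitor for full effect; nearly all actives have a fitted effect of over 55% in size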
Target sequence (P08659 whole entry, looked up): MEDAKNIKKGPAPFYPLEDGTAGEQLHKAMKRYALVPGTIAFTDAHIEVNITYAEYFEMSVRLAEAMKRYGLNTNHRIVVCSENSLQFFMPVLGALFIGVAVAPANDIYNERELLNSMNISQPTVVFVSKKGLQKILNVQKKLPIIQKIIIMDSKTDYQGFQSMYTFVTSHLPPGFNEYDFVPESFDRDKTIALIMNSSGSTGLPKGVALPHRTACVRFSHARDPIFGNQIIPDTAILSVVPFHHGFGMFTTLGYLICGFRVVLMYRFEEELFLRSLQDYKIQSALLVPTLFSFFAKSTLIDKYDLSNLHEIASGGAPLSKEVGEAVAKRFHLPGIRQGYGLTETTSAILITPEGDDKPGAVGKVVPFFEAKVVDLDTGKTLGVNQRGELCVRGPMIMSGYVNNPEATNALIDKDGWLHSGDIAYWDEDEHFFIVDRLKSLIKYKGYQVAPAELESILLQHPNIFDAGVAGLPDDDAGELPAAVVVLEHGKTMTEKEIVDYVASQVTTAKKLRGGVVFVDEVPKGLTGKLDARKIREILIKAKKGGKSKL
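Purified P. pyralis luciferase, 10 nM final, with Km-level 10 uM D-luciferin and 10 uM ATP in 50 mM Tris acetate pH 7.5, 10 mM Mg acetate, 0.01% Tween-20, 0.05% BSA; 6-point qHTS titration about 60 µM downward; luminescence read.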
NPC1 promoter act – qHTS Assay for NPC1 Promoter Activators. hit rate 2.4% among 320,000. Potency, µM (highest dose often 9.22 µM), inactives show at the highest dose activation, most hits filed as activators. Huh7 NPC1 promoter luciferase reporter, 24 h; further: % of control where 0% means no effect; nearly all actives have a fitted effect of over 60% in size
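Luminescence from an NPC1 promoter-driven luciferase reporter in stably transfected Huh7 cells was measured after 24 h compound treatment at 37 °C, followed by 10 min ambient incubation with luciferase detection reagent.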
SMN2 splice up – qHTS Assay for Enhancers of SMN2 Splice Variant Expression | HEK293 SMN2-luciferase splicing reporter, luminescence, 30-36 h | Potency, µM (highest dose often 46.1 µM), for inactives: top-dose activity change, positive = activation, actives largely listed as activators | hit rate 2.8% among 210,000; further: % of control where 0% means no effect; nearly all actives have a fitted effect of over 55% in size
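HEK293 cells carry an SMN2 […]–luciferase reporter in which exon 7 inclusion puts luciferase in frame. Cells were plated 10-12 h before compound addition, then incubated 30-36 h at 37C. ONE-Glo luminescence was read; sodium butyrate at 4.5 mM final served as control.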
An asterisk follows results filed as active; u = inconclusive; x = not tested or not shown; [ ] = dose if it differs, or a comment. In the library only some 7.5% were active in any assay of this set; here they are far more common. The call rests on the fitted dose curve; in most records, active means well fitted curve in the direction sought with a large enough effect; inconclusive means small, poorly fitted or top-dose-only effect, or another doubt; inactive means no such curve, though single readings can be large; an effect the other way counts as inactive or inconclusive. Potency means the concentration at half of the fitted maximal effect.

SMILES	ELG1 genotoxic	Luc counter	Rab9 promoter act	FLuc counter	NPC1 promoter act	SMN2 splice up
CCc1ccc(C2c3c(-c4cc(C)ccc4O)n[nH]c3C(=O)N2Cc2cccnc2)cc1 (stereo not drawn)	x	x	x	-20%	x	-5%
CCCCNc1nnc(SCC(=O)c2c[nH]c3ccccc23)s1	0%	-2%	-5%	-2%	0%	u
COc1ccc2oc(=N)c(C(=O)Nc3ccc(C)cc3)cc2c1	11%	x	u	u	23%	x
O=C(c1ccccc1)c1cccc(C(=O)c2ccccc2)c1	-5%	x	2%	-14%	5%	x
O=C(Nc1cccc(Cl)c1Cl)c1ccc(-c2ccccc2)cc1	u	-7%	u	u	2.5µM*	u
BrC(=C\c1ccccc1)/C=N/Nc1ccc2nncn2n1	6%	x	-2%	13µM*	1%	x
COc1cccc(NC(=O)c2oc3ccccc3c2NC(=O)c2ccc3c(c2)OCO3)c1	-7%	-29%	28%	2.7µM*	16%	1%
COc1cccc2c1C(=O)c1ccc3ccccc3c1C2=O	13µM*	10%	u	1.9µM*	18%	16µM*
COc1cc2nc(N3CCN(C(=O)OCc4ccccc4)C(C(=O)NC(C)(C)C)C3)nc(N)c2cc1OC (stereo not drawn)	x	-4%	-16%[46.1 µM]	x	8%[46.1 µM]	18%
COCCCNc1nc(NCc2ccc(C)cc2)c2cnn(C)c2n1	x	x	x	3%	x	x
CCOC(=O)c1ccc(NC(=O)CCc2c(C)nc3nc[nH]n3c2=O)cc1	x	x	x	27µM*	x	1%
O=S(=O)(N/N=C\C=C\c1ccccc1)c1ccc(Br)cc1	0%	-1%	0%	0%	-3%	13%
NS(=O)(=O)c1cc(C(=O)N=Nc2c(O)[nH]c3ccccc23)ccc1Cl	4%	x	18%	6µM*	21%	x
CC(C)c1ccccc1NC(=O)CN(c1ccccc1)S(=O)(=O)N(C)C	x	x	x	0%	x	0%
c1ccc2c(-n3ccnc3)nc(-c3ccoc3)nc2c1	x	0%	x	x	x	-9%
N#CC1=C2C=Cc3ccccc3N2CCCC1=O	u	-15%	2.8µM*	11µM*	2.2µM*	23%
O=c1[nH][nH]c2c(N=Cc3ccccc3O)ccc(F)c12	-6%	x	-8%	19µM*	0%	x
COc1cccc(CNC(=O)c2ccc(C(=O)NCc3cccc(OC)c3)cc2)c1	u	x	-3%	3%	-1%	x
O=C(Nc1ccc2nc3n(c(=O)c2c1)CCCCC3)c1ccccn1	u	-9%	1.1µM*	7.6µM*	1.6µM*	3.2µM*
COc1ccc(C/C(C)=N\NC(=O)c2c[nH]c3ccccc23)cc1OC	4%	x	3%	-18%	-1%	x
Cc1cc2ccccc2n1CCNC(=O)c1cccs1	u	-3%	u	21µM*	u	-29%
Cc1ccc(CNC(=O)C2CCN(S(=O)(=O)c3ccc4[nH]c(=O)ccc4c3)CC2)cc1	x	x	x	-4%	x	x
O=C(NCCCc1nc2ccccc2n1Cc1ccc(Cl)cc1)c1ccco1	x	x	x	-2%	x	-42%
COC(=O)c1cc2c(s1)CS(=O)C2 (stereo not drawn)	u	0%	4µM*	13µM*	2.5µM*	u
CC(=O)Nc1ccc(-c2csc(Nc3cc(C)ccn3)n2)cc1	-14%	-1%	11%	15µM*	u	-58%
SMILES	ELG1 genotoxic	Luc counter	Rab9 promoter act	FLuc counter	NPC1 promoter act	SMN2 splice up
Cc1ccc(CCNC(=O)c2cccc(N3CCCC3=O)c2)cc1	12%	x	29%	u	18%	x
O=C(/C=C/c1ccc(Cl)cc1Cl)NCc1ccncc1	0%	1%	3%	u	4%	-20%
COc1ccc(C(=O)O)c(OC)n1	-8%	x	-27%	-2%	12%	x
C/C(O)=C/c1nc2ccccc2[nH]c1=O	3%	2%	-3%	1%	-4%	-12%
Cc1ccc(SCC(=O)Nc2ccc(N3CCN(c4ccccc4)CC3)c(F)c2)cc1	1%	4%	-2%	4%	3%	-14%
COc1cccc(NC(=O)c2ccc3c(O)c(S(=O)(=O)c4ccccc4)c(=O)[nH]c3c2)c1	0%[9.26 µM]	x	0%	19µM*	2%	x
O=C(/C=C/c1ccc(Cl)cc1Cl)N1CCc2ccccc21	6.5µM*	-23%	0.79µM*	0.6µM*	1.6µM*	2.5µM*
O=C(NCc1ccc2c(c1)OCO2)Nc1ccc(Cl)cc1	u	x	25%	4%	26%	x
O=C(N/N=C/c1ccc(OCc2ccccc2)cc1)c1ccncc1	u	4%	-3%	-10%	-5%	16µM*
Clc1cccc(-n2ncc3c(NC4CCCCC4)ncnc32)c1	x	x	x	4.8µM*	x	x
Cc1ccc(S(=O)(=O)C(CNS(=O)(=O)c2cc(F)ccc2F)c2cccs2)cc1 (stereo not drawn)	x	x	x	-14%	x	x
Cc1cc(C)c(Cn2c3ccccc3c3cnn(CC(=O)NC4CCC(C)CC4)c(=O)c32)c(C)c1 (stereo not drawn)	x	x	x	-5%	x	2%
Cc1ccc(C(=O)Cn2c3c(sc2=N)CCCC3)cc1	x	u	x	x	x	0.5µM*
O=C(NNC(=O)c1ccccc1O)c1ccc(Cl)cc1	u	-6%	u	9.5µM*	u	18%
O=C(O)c1ccc(Oc2nc3ccccc3s2)cc1	x	-6%[7.66 µM]	x	x	x	u
COc1ccc(-c2nnn3c2nc(NCCc2ccc(OC)c(OC)c2)c2ccccc23)cc1	x	x	x	7%	x	19%
Cc1ccc(NC(=O)C2CCCN(C(=O)c3ccc(Cl)cc3)C2)cc1C (stereo not drawn)	9%	6%	u	27µM*	16%	-15%
Cc1ccccc1NC(=O)c1ccc2c(c1)OCCO2	u	-5%	u	1%[2.3 µM]	u	u
N#C/C(=N\Nc1ccc(Cl)c(Cl)c1)C(=O)C1CC1	8%	x	u	27µM*	u	x
CCOc1ccc(C(=O)NCC(=O)OCC(=O)Nc2ccc(C)c(S(=O)(=O)N(C)C)c2)cc1	2%	6%	-3%	4.8µM*	-3%	1%
CCN1C/C(=C/c2ccc(OC)c(O)c2)C(=O)/C(=C/c2ccc(OC)c(O)c2)C1	-21%	-1%	-44%	4%	-45%	-105%
Cc1ccc(N=Cc2nc(-c3ccc(C)cc3)oc2O)cc1	8%	3%	16%	-10%	11%	x
N#Cc1c(-n2ncnc2-c2cccc(Cl)c2)sc2c1CCCCC2	x	x	x	1.5µM*	x	1%
CCC(=O)Nc1cccc(NC(=O)c2ccc3c(c2)OCO3)c1	7%	-6%	29%	15µM*	17%	u
CCOC(=O)C1(Cc2cccc(OC)c2)CCCN(C(=O)CCc2cccnc2)C1 (stereo not drawn)	u	-1%	u	17µM*	16%	x
